Results on six compounds are retold here after PubChem BioAssay.

The structures appear in SMILES notation. Active and inactive are the calls of the source.

Assay [1] has as its system Plasmodium falciparum Sir2 (PF13_0152, Sir2A). The experiment in a line: Plasmodium falciparum Sir2A binding compounds – biochemical, small-molecule microarray, 635 nm fluorescence, primary screen (AID 1098).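 Further: score merges spot fluorescence intensity with its signal-to-noise ratio.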 The following applies: fluorescence 635 nm, higher = more signal.
Assay [2] in a line: probe aDKK1 binding to arrayed compounds – biochemical, biotinylated probe, 635/667 nm fluorescence, primary screen (AID 1099).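 Further: score merges 667nm spot fluorescence with signal to noise across triplicate slides.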 The note with it: small-molecule microarray, higher = more signal.
Assay [3] in a line: probe aCHRDL2 binding to arrayed compounds – biochemical, biotinylated probe, 635/667 nm fluorescence, primary screen (AID 1100). The following applies: small-molecule microarray, higher = more signal.
A short description of assay [4]: change in splice reporter luminescence, either direction, cell-based, HEK293, spliceosome inhibition project, primary screen (AID 1101).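 Further: HEK293 cells carrying a splicing-competent luciferase reporter gene; test concentration not given here.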 The following applies: HEK293 splicing luciferase reporter, 24 h, higher = more signal, called active from +8 up or from −8 down.
The target in assay [5] is Fibroblast growth factor 10 (Homo sapiens) (UniProt O15520). Briefly: compounds binding fibroblast growth factor 10 – biochemical, small-molecule microarray, 635 nm fluorescence, primary screen (AID 1102). The following applies: FGF10 binding, fluorescence 635 nm, higher = more signal.
For assay [6], the system named is glycogen synthase kinase-3 (GSK3A per assay name; protocol says GSK3B). Briefly: compounds binding glycogen synthase kinase-3 – biochemical, small-molecule microarray, 635 nm fluorescence, GSK3A, primary screen (AID 1103). Further: the record names both GSK3A and GSK3B. The following applies: fluorescence 635 nm, higher = more signal.
The target of assay [7] is Epidermal growth factor receptor (Homo sapiens) (UniProt P00533). The experiment in a line: compounds binding epidermal growth factor receptor – biochemical, small-molecule microarray, 635 nm fluorescence, primary screen (AID 1104).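 Further: score merges 667 nm emission intensity with spot signal to noise over triplicate slides.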 The note with it: EGFR binding, higher = more signal.
The target in assay [8] is Follistatin-related protein 3 (Homo sapiens) (UniProt O95633). The experiment in a line: compounds binding follistatin-related protein 3 – biochemical, small-molecule microarray, 635 nm fluorescence, primary screen (AID 1105).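 Further: score merges emission near 667 nm and signal to noise per printed spot across three slides.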 The following applies: FSTL3 binding, higher = more signal.
In assay [9] the target is Dickkopf-related protein 1 (Homo sapiens) (UniProt O94907). The experiment in a line: small molecules binding DKK1 protein – biochemical, small-molecule microarray, 635 nm fluorescence scan, primary screen (AID 1106).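 Further: score merges emission near 667 nm with signal to noise over three replicate slides.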 The following applies: higher = more signal.
Assay [10] has as its system Inhibin beta A chain (activin A). Briefly: small molecules binding activin A – biochemical, small-molecule microarray, 635 nm fluorescence scan, primary screen (AID 1107).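 Further: mouse activin A protein probed at 4.33 µg/mL on printed slides; score merges bound-protein fluorescence near 667 nm with spot signal-to-noise.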 The note with it: INHBA, higher = more signal.
In assay [11] the test system is Human papillomavirus type 1a protein E7 (residues 44-93). Briefly: small molecules binding HPV E7 44-93 – biochemical, small-molecule microarray, residues 44-93, 635 nm fluorescence, primary screen (AID 1108).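 Further: E7 fragment applied at 1 µg/mL in TBST for 1 h at 4 C; score combines spot fluorescence with its signal to noise ratio.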 The note with it: fluorescence 635 nm, higher = more signal.
Assay [12] can be described thus: hepatitis C replication reporter changes, two-sided – Huh7 cells, luciferase reporter, HCV replication inhibitor project, primary screen (AID 1109).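 Further: huh7 hepatoma cells harbouring a luciferase neomycin HCV replicon reporter; luciferase luminescence as measure of HCV replicon replication; test concentration not given here.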 The note with it: Huh7 HCV replicon luciferase reporter, 48 h; higher = more signal.
Assay [13] has as its target Left-right determination factor 2 (Homo sapiens) (UniProt O00292). The experiment in a line: small molecules binding LEFTY2 protein – biochemical, small-molecule microarray, 635 nm fluorescence scan, primary screen (AID 1110). The note with it: higher = more signal.
The target of assay [14] is Calmodulin-1 (Homo sapiens) (UniProt P0DP23). The experiment in a line: small molecules binding calmodulin-1 with EGTA – biochemical, small-molecule microarray, Cy5-labelled CALM1, profiling panel (AID 1111).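 Further: labelled calmodulin applied in Tris saline Tween buffer holding calcium plus EGTA and DTT.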 The following applies: Cy5-CALM1 binding fluorescence, higher = more signal.
Assay [15] shares this target. The experiment in a line: small molecules binding Ca-loaded calmodulin-1 – biochemical, small-molecule microarray, Cy5-labelled CALM1, plus calcium, artefact control for SMM control-protein annotation, profiling panel (AID 1112).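 Further: score merges spot fluorescence with signal to noise from triplicate slides.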 The following applies: Cy5-CALM1 binding fluorescence, higher = more signal.
Assay [16] in a line: probe aWnt5a binding to arrayed compounds – biochemical, biotinylated probe, 635/667 nm fluorescence, primary screen (AID 1113).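 Further: score merges 667 nm fluorescence intensity with signal-to-noise per printed feature.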 The following applies: small-molecule microarray, higher = more signal.
Assay [17] in a line: probe aShh binding to arrayed compounds – biochemical, biotinylated probe, 635/667 nm fluorescence, primary screen (AID 1114).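 Further: probe is biotin-labelled aShh protein from a stem cell growth factor screen; measures binding of labelled protein to compounds printed on the slide; score merges feature fluorescence at 667 nm with signal-to-noise.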 The note with it: small-molecule microarray, higher = more signal.
Assay [18] is described as follows: probe aNog binding to arrayed compounds – biochemical, biotinylated probe, 635/667 nm fluorescence, primary screen (AID 1115).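 Further: probe is biotinylated aNog protein used at 0.15 µg/mL for 1 h at 4 C; z-score combines 667 nm fluorescence of each spot with its signal to noise.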 The following applies: small-molecule microarray, higher = more signal.
Assay [19] has as its target Torsin-1A-interacting protein 1 (Homo sapiens) (UniProt Q5JTV8). Briefly: compound microarray binding of lysate hLAP1 – cell lysate, small-molecule microarray, COS7 lysate, 635/667 nm fluorescence, primary screen (AID 1116). The note with it: 635 nm fluorescence, higher = more signal.
The target in assay [20] is Alpha-bungarotoxin (Bungarus multicinctus) (UniProt P60615). Briefly: compounds binding labelled alpha-BTX control protein – biochemical, small-molecule microarray, Alexa647 label, 635/667 nm fluorescence, artefact control for SMM control protein annotation, profiling panel (AID 1117). The note with it: alpha-BTX-A647 binding fluorescence, higher = more signal.
Alpha-bungarotoxin (Bungarus multicinctus), sequence (P60615 whole entry, looked up): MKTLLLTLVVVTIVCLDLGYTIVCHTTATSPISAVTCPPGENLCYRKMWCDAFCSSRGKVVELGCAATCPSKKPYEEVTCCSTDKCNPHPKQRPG

Torsin-1A-interacting protein 1 (Homo sapiens), sequence (Q5JTV8 whole entry, looked up): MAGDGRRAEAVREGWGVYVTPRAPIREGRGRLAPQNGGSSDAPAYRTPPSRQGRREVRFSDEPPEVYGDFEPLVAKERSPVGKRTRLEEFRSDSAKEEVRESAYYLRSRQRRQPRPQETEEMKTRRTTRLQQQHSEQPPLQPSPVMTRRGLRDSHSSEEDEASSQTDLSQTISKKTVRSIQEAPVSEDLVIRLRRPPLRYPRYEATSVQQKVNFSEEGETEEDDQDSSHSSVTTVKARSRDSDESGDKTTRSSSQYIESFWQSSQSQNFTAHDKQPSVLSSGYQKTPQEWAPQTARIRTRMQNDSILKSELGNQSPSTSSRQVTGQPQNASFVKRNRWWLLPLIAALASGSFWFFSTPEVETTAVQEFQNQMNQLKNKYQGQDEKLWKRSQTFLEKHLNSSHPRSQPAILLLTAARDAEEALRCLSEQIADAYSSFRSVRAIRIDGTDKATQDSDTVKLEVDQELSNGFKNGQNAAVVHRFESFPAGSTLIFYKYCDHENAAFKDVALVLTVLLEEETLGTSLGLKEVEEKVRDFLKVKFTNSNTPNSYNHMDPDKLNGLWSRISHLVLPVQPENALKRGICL
Fibroblast growth factor 10 (Homo sapiens), sequence (O15520 whole entry, looked up): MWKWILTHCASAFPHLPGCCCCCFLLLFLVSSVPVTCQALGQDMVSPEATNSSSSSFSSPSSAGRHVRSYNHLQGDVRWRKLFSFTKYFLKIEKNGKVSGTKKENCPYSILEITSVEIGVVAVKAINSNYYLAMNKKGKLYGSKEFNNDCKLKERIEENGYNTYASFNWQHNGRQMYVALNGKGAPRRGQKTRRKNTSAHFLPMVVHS
Epidermal growth factor receptor (Homo sapiens), sequence (P00533 whole entry, looked up): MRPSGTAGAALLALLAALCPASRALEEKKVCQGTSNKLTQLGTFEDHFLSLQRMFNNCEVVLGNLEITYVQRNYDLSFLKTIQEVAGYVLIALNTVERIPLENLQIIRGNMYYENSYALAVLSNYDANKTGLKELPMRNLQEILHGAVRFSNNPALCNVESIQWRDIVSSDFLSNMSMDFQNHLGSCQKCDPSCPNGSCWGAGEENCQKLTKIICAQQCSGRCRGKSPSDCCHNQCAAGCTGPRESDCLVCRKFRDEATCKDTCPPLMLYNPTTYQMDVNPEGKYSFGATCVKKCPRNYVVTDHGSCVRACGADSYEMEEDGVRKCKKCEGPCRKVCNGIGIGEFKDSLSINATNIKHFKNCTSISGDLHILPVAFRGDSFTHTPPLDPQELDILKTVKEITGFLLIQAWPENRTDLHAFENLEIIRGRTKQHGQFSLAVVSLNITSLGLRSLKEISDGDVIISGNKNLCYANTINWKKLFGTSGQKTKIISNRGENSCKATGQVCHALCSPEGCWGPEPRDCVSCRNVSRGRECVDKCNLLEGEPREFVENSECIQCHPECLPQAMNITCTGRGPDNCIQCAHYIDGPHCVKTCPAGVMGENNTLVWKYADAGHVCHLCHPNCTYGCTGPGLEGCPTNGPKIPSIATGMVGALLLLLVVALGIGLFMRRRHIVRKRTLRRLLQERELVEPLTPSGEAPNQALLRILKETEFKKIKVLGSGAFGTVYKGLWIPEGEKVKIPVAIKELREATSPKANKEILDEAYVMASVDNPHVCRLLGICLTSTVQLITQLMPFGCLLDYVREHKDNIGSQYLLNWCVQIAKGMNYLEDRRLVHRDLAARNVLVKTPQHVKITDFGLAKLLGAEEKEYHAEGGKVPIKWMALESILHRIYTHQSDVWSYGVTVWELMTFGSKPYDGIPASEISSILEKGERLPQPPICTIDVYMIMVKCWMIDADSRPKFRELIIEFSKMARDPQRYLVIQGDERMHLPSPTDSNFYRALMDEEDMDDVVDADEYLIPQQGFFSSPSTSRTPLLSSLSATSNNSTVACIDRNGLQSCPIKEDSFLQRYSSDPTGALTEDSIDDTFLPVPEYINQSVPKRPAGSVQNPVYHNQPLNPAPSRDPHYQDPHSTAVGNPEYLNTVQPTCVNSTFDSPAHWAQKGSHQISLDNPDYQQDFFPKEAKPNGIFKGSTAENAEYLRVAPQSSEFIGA
Follistatin-related protein 3 (Homo sapiens), sequence (O95633 whole entry, looked up): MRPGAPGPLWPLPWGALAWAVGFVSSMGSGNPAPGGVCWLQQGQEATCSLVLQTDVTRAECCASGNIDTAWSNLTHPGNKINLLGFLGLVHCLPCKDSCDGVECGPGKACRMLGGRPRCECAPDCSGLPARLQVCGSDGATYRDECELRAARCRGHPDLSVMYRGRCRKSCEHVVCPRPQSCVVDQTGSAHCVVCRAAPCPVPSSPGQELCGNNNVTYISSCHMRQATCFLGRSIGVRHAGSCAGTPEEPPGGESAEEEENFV
Left-right determination factor 2 (Homo sapiens), sequence (O00292 whole entry, looked up): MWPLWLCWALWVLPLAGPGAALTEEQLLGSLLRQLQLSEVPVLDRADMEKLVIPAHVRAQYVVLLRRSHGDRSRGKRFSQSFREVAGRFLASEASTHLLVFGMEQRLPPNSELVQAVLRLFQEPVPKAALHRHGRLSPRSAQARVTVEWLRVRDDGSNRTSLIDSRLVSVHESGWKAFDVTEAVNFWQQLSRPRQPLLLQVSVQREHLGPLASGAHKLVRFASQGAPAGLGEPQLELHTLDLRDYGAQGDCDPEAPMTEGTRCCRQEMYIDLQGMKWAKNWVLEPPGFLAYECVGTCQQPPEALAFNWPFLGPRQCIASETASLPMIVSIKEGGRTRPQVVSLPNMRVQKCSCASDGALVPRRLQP
Dickkopf-related protein 1 (Homo sapiens), sequence (O94907 whole entry, looked up): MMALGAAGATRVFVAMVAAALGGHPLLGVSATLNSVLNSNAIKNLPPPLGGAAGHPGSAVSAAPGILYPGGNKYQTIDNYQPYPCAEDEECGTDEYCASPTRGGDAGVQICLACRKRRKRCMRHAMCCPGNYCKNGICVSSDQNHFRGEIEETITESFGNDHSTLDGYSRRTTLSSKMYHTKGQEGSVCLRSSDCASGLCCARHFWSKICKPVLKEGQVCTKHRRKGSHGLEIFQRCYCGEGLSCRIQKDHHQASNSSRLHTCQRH

On to `O=C(O)[C@H]1C[C@H]2C(=O)N[C@@H](Cc3ccccc3)C(=O)N2[C@H]1c1ccc(O)cc1`, for which the composite z-score is 1.56 in assay [1]; 0.844 in [2]; 0.913 in [3]; -0.349 in assay [5]; 0.661 in assay [6]; -0.502 in assay [7]. The composite z-score in assay [8] is -0.192; in [9], -0.0944; in assay [10], 0.945; in assay [11], -0.067; in assay [13], -0.307; in [14] it was -0.195. For the same compound, the composite z-score in [15] is 0.504; in assay [16], -0.0678; in assay [17], -0.0783; in assay [18] it was 0.586; in assay [19], 0.777; in [20], 0.824. The z-score in assay [4] was -0.282 (inactive); in [12], -0.262.

For the compound `COCCOC(=O)N1C(=O)[C@@]2(c3cc(C#CC4(O)CCCCCC4)ccc31)[C@H](c1ccccc1OCCO)N1[C@H](c3ccccc3)[C@H](c3ccccc3)OC(=O)[C@H]1[C@@H]2C(=O)Nc1nc2ccccc2s1`, the composite z-score in [1] is 0.81; in [2], 0.55; in assay [3], 0.65; in assay [5] it was 0.989; in [6], 1.23; in [7], 0.45. Further, the composite z-score in assay [8] stood at 1.07; in assay [9], 0.816; in assay [10], 0.995; in assay [11], 0.425; in [13], 0.636; in [14], 1.59. The composite z-score came to 0.941 in assay [15]; 0.0317 in [16]; 0.275 in [17]; 0.182 in [18]; 1.46 in assay [19]; 2.25 in [20]. Moreover, the z-score in assay [4] is -0.318 (inactive); in [12], -1.51.

Take `Cc1ccc(S[C@]2(C(=O)NCCN3CCOCC3)CC(=O)N(Cc3cc(C(F)(F)F)cc(C(F)(F)F)c3)[C@@H]2c2ccc(CO)cc2)cc1`: the composite z-score is 1.71 in assay [1]; 0.523 in assay [2]; 0.866 in assay [3]; -0.703 in assay [5]; -1.45 in [6]; -1.19 in [7]. Besides, the composite z-score in assay [8] was -1.15; in assay [9], -1.05; in assay [10] it was 0.156; in [11], -0.233; in assay [13], -1.13; in assay [14], -0.411. Moreover, the composite z-score in [15] was -0.132; in assay [16], -0.175; in assay [17], -0.153; in assay [18], 0.455; in [19], -0.998; in assay [20] it was -0.842. For the same compound, the figures for the z-score in assay [4] and in assay [12] were -0.688 (inactive) and -0.429, respectively.

Regarding `COC(=O)C(CC#Cc1ccc2c(c1)[C@]1(C(=O)N2)[C@H](C(N)=O)[C@H]2C(=O)O[C@H](c3ccccc3)[C@H](c3ccccc3)N2[C@@H]1c1ccc(O)cc1)C(=O)OC`, the composite z-score in assay [1] is 1.12; in assay [2], -0.608; in assay [3], -0.0947; in [5], -0.519; in assay [6], -1.15; in assay [7] it was -1.1. Besides, the composite z-score in [8] was -1.28; in assay [9], -0.591; in assay [10], -1.15; in assay [11] it was -1.74; in [13], -1.19; in [14] it was -0.351. Also, the composite z-score is 0.221 in assay [15]; -0.359 in assay [16]; 0.373 in assay [17]; -0.446 in [18]; 0.659 in assay [19]; -0.243 in assay [20]. Moreover, the values for the z-score in [4] and in assay [12] were 0.0733 (inactive) and -0.152, respectively.

Take `CC(CO)N1C(=O)[C@@H]2C3C(=O)OCCC/C=C\[C@H]3OC23C=CCN(Cc2ccccc2)C(=O)[C@@H]13` (stereo not given in full): the composite z-score is 0.608 in assay [1]; -0.206 in assay [2]; 0.0202 in assay [3]; -0.559 in [5]; -0.236 in assay [6]; -0.794 in assay [7]. The composite z-score in assay [8] was -0.639; in assay [9], -0.386; in assay [10], 1.21; in assay [11], -0.412; in assay [13], -0.784; in assay [14], -0.182. The composite z-score in assay [15] was -0.292; in assay [16] it was -0.176; in [17] it was -0.0769; in assay [18], -0.036; in [19] it was -0.307; in assay [20] it was -1.53. For the same compound, the z-score was -0.992 (inactive) in assay [4] and -0.159 in assay [12].

As for `C=CCNC(=O)[C@H]1[C@@H]2C(=O)O[C@@H](c3ccccc3)[C@@H](c3ccccc3)N2[C@@H](c2ccccc2OCCO)[C@]12C(=O)N(C(=O)OCCOC)c1ccc(C#CCCO)cc12`, the composite z-score in assay [1] was 0.745; in [2] it was 1.73; in assay [3], 0.981; in assay [5], 1.35; in [6], 1.2; in [7], 0.843. The composite z-score in assay [8] came out at 1.24; in assay [9], 0.983; in assay [10], 1.01; in [11] it was 0.188; in assay [13], 1.06; in assay [14], 1.78. The composite z-score in [15] was 1.08; in assay [16] it was 0.0722; in assay [17] it was 0.715; in assay [18], 1.23; in [19], 0.985; in assay [20], 0.581. Besides, the z-score in assay [4] was -0.485 (inactive); in assay [12], -2.5.
